# Results from PubChem BioAssay (NCI).
# The panel holds about 79,000 compounds, 15% with a hit somewhere; the sample as a whole holds those more often. Calls of active or inactive are those of the source. No stated cut-off is given here; in the data, active means growth inhibition above about 70%; inactive means the rest.
# Assay: NCI Yeast Anticancer Drug Screen. Data for the sgs1 mgt1 strain (AID 161);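 further: 0% = growth of cultures given vehicle only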
# Conditions: S. cerevisiae sgs1 mgt1 strain, stronger effect = higher value
# Procedure: Growth inhibition of yeast strains with defined genetic alterations is measured as a screen for potential anti-cancer activity. Selected strains with alterations in DNA damage repair or cell cycle control were exposed to compounds and growth inhibition was measured relative to vehicle treated controls. The strain used in this assay is sgs1 mgt1
# [1] = at 5.0 µM (retest, dose inferred, filed as 0.5)
# [2] = at 50.0 µM (retest, dose inferred, filed as 5.0)
Compound,growth inhibition [1],growth inhibition [2],growth inhibition (at 50.0 µM)
CCOC1=Cc2c(oc3c(C(C)(C)C)cc(OCC)cc23)OC(C(C)(C)C)=C1,28% (inactive),97% (active),73.4% (active)
Clc1ccccc1C=Nc1cccc2ccccc12,-9% (inactive),-1% (inactive),27.1% (inactive)
CCCCN(CCCC)C(=O)c1ccc(Cl)cc1Cl,6% (inactive),97% (active),98.4% (active)
COc1cc(O)c2c(=O)c3cccc(C)c3[nH]c2c1,3% (inactive),41% (inactive),46.1% (inactive)
O=C(O)CCC(O)=C1S(=O)(=O)OCCOS1(=O)=O,-16% (inactive),-3% (inactive),-1.5% (inactive)
c1ccc(Nc2nnc3nc(-c4ccccc4)c(-c4ccccc4)nn23)cc1,19% (inactive),91% (active),91.5% (active)
Cc1c2ccccc2cc2c1ccc1cccc(F)c12,1% (inactive),87% (active),80.7% (active)
CN(NC(=O)/C(=C/c1ccc2c(c1)OCO2)NC(=O)c1ccccc1)c1ccnc2cc(Cl)ccc12,-9% (inactive),-15% (inactive),78% (active)
COc1ccc(C(c2c(O)c3ccccc3oc2=O)N2CCOCC2)cc1 (configuration not stated),-13% (inactive),-29% (inactive),-34.9% (inactive)
Cc1cc(Cl)c2c(c1)C(=O)/C(=C/c1ccc(Cl)cc1)O2,-17% (inactive),99% (active),84.1% (active)
CCCCN(CCCC)c1ccc2c(c1)C(O)c1ccccc1-2 (configuration not stated),4% (inactive),78% (active),88.1% (active)
N=C(N)c1ccc(SCCCCCSc2ccc(C(=N)N)cc2)cc1,24% (inactive),86% (active),76% (active)
CCc1c(O)sc2c(c1=O)C(=NCC(C)C)CC(C)(C)N2,9% (inactive),-4% (inactive),34.1% (inactive)
CNS(=O)(=O)c1ccccc1C=C(c1ccccc1)c1ccccc1,4% (inactive),93% (active),94% (active)
